In all, about 16,000 compounds went through this assay and about 2,600 (16%) were called active. Not shown: some 20% with an inconclusive outcome. Calls follow the shape of the dose curve; as a rule, active = well fitted curve in the direction sought with a large enough effect; inconclusive = small, poorly fitted or top-dose-only effect, or effect the other way; inactive = no such curve, though single readings can be large or run the other way. The list is a sample of the results.
These compounds were tested against Cytochrome P450 2D6 (Homo sapiens) (UniProt P10635) (assay: Cytochrome panel assay with activity outcomes). Details: recombinant CYP, pro-luciferin dealkylation, luminescence, p450-cyp2d6; series mostly up to 57.1 µM.
Sequence of Cytochrome P450 2D6 (Homo sapiens) (P10635 whole entry, looked up): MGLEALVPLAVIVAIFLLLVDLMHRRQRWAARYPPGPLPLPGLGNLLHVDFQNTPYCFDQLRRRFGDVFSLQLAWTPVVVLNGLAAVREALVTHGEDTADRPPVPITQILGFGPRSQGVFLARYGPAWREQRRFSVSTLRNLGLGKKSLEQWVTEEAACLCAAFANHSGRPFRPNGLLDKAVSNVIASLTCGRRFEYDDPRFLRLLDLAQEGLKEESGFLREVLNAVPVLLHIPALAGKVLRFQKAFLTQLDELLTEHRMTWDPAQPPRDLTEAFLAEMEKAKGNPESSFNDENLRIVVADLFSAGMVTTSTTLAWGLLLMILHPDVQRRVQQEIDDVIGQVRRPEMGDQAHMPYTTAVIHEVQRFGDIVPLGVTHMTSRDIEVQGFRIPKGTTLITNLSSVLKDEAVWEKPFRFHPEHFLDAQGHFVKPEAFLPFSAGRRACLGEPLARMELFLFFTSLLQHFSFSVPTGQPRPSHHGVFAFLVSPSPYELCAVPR
% is scaled to controls: 0 for no effect and ±100 for the full control effect.

| Compound | AC50 | activity, negative = inhibition |
| --- | --- | --- |
| CCOC(=O)Cn1nc(C)n(-c2ccc(C)cc2)c1=O | inactive |  |
| O=P(Cc1cc[n+]([O-])cc1)(c1ccccc1)c1ccccc1 | inactive |  |
| Cc1nc2cnc(Nc3ccccc3)nc2n(Cc2cccs2)c1=O | inactive |  |
| COc1ccc(O[C@H]2C=C[C@@H](c3ccccc3)O[C@H]2COC(=O)CC/C(C)=N/O[C@@H]2O[C@H](COC(C)=O)[C@H](OC(C)=O)[C@H](OC(C)=O)[C@H]2OC(C)=O)cc1 | 3.16 µM (active) |  |
| Cc1ccc(COc2coc(CO)cc2=O)cc1 | inactive |  |
| C=CCN(CC=C)C(=S)Nc1ccccc1 | inactive |  |
| CN[C@]1(C)[C@H]2CC[C@@H](C2)C1(C)C | inactive |  |
| CCNc1nc(NCC)nc(ON=C(C)C)n1 | inactive |  |
| COC(=O)N1CCC2(CCCN(C(c3ccccc3)c3ccccc3)C2)CC1 | 10 µM (active) |  |
| Cc1ccc(CNC(=O)C2CC(c3ccccc3[N+](=O)[O-])=NO2)o1 (configuration not stated) | inactive |  |
| COC(=O)CSC(C(=O)Nc1ccc(C)c(C)c1)c1ccccc1 (configuration not stated) | inactive |  |
| CN1CCN(c2ncc3ncc(=O)n(-c4ccccc4)c3n2)CC1 | inactive |  |
| CC1=NN(c2ccccc2)C(=O)/C1=C\N1CC(C)OC(C)C1 (configuration not stated) | inactive |  |
| O=[N+]([O-])c1ccc(N2CCCC2)cc1NCc1ccccc1 | inactive |  |
| CCn1nnnc1SCC(=O)c1ccc2c(c1)OCCO2 | inactive |  |
| O=C(CN1CCN(c2ccc(Cl)cc2)CC1)Nc1ccc(F)c(F)c1 | 3.55 µM (active) |  |

| Compound | AC50 | activity, negative = inhibition |
| --- | --- | --- |
| Cc1ccccc1-c1ccc2ncnc(NCc3cccs3)c2c1 | 10 µM (active) |  |
| Cc1ccc(C(=O)C(OC(=O)COc2ccccc2C)c2ccccc2)cc1 (configuration not stated) | inactive |  |
| Clc1ccccc1-c1cc(NCc2cccnc2)ncn1 | inactive |  |
| COC(=O)[C@@]1(Cc2ccc(F)cc2)[C@H]2c3cc(C(=O)N4CCCC4)n(Cc4ccccc4)c3C[C@H]2CN1C(=O)c1ccccc1 | inactive |  |
| COc1ccccc1OC[C@H](O)COC(N)=O | inactive |  |
| CC(C)Cc1ccc([C@H](C)C(=O)O)cc1 | inactive |  |
| O=C(c1cccc(F)c1)N1CCC2(CC1)CN(c1ccc(-c3ccccc3)cc1)C2 | inactive |  |
| Cn1c(-c2ccc(F)cc2)cnc1NCc1ccc(F)cc1 | 0.0355 µM (active) |  |
| COc1ccc(CNc2ccnc(-c3ccc4c(c3)OCO4)n2)c(OC)c1 | 10 µM (active) |  |
| Cc1ccccc1-c1nc(NC2CCNCC2)c2ccccc2n1 | inactive |  |
| Cc1noc(C)c1-c1ccc2ncnc(NC3CCNCC3)c2c1 | inactive |  |
| C[C@H]1CN(CCO)CCN1c1ccccc1 |  | 11.2% [at 11.4 µM] (inactive) |
| CN(C)C(=O)CSC1c2ccccc2C(=O)N1c1ccccc1 (configuration not stated) | inactive |  |
| CS(=O)(=O)c1nc(-c2ccccc2)cc(-c2ccccc2)c1C#N | inactive |  |
| CC1CCN(CC(=O)Nc2cccc([N+](=O)[O-])c2)CC1 | 5.62 µM (active) |  |
| COc1ccccc1CNc1ccnc(-c2ccc(N(C)C)cc2)n1 | 0.501 µM (active) |  |
